Assay outcomes from PubChem BioAssay.
TTR transcr act: increases transthyretin transcription | AID 1117267 | SH-SY5Y TTR promoter Gaussia luciferase, luminescence; 100% = recombinant luciferase protein wells | activation, % at 16.7 µM | hit rate 1.3% among 92,000;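 active = activation above the mean of all tested compounds plus 3 SD, cut at about 9.5% in these data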;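 also: cells exposed to compounds for one day before reading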
HuH7 TTR inh: HuH7 TTR transcription inhibition, counter-screen; hit rate 4% among 1,100; HuH7 TTR promoter-Gaussia luciferase reporter, luminescence; shares compounds with TTR transcr act; inhibition, % at 16.7 µM;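 active = average inhibition above the solvent-only control wells' mean plus 3 SD, cut at about 15% in these data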;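 also: inhibitors lower well luminescence so higher value means more inhibition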
TTR act confirm: human TTR transcription activation, confirmation. AID 1117280. shares compounds with TTR transcr act. 1,100 tested, under 10 active. SHSY5Y TTR promoter Gaussia luciferase, luminescence; 100% = purified Lucia enzyme wells, no cells. activation, % at 16.7 µM;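 active = mean activation above a set limit taken from the earlier primary screen, cut at about 11% in these data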
Large screens that a line does not name were inactive (follow-up assays come after a bar, where shown). The full list was thinned out, with hits kept by preference.

N#C/C(=C\c1ccc[nH]1)C(=O)NCC1CCCO1 (stereo not given)	TTR transcr act 11.4 | HuH7 TTR inh inactive | TTR act confirm inactive
Cc1ccc(NC(=O)c2ncn(CCCNCC3CCCCC3)n2)cc1C	none
CCOC(=O)C1CCN(C(=O)CN(c2ccc(Cl)c(C(F)(F)F)c2)S(C)(=O)=O)CC1	none
Cc1ccc(/C=C(\C#N)C(=O)NCC2CCCO2)o1 (stereo not given)	none
O=C(NCCCN1CCOCC1)c1ccc(NS(=O)(=O)c2cccc([N+](=O)[O-])c2)cc1	none
CC(C)(C)C(=O)Nc1cc2nn(-c3ccccc3)nc2cc1Cl	none
COc1ccc(-c2noc(-c3cccs3)n2)cc1OC	TTR transcr act 22 | HuH7 TTR inh 35 | TTR act confirm inactive
CN(C)c1ccc(CC(=O)N2CCCC(c3cc(C(=O)Nc4ccccc4)no3)C2)cc1 (stereo not given)	none
CC(=O)Nc1ccc(C(=O)NCCN2CCOCC2)cc1	none
Cc1ccc(S(=O)(=O)N/N=C/c2cccc(OC3CSC3)c2)cc1	none
CC(OC(=O)c1nc(-c2ccccc2)n(-c2ccccc2)n1)C(=O)Nc1cc(Cl)cc(Cl)c1 (stereo not given)	none
Cc1ccc(C(=O)Nc2c[nH]c(=O)[nH]c2=O)cc1	none
Cc1cc(C(=O)NNC(=S)NCC(C)C)no1	none
O=C(c1cccc(F)c1)N1CCN(S(=O)(=O)Cc2ccccc2)CC1	none
Cc1ccc(N(CC(=O)Nc2c(C)n(C)n(-c3ccccc3)c2=O)S(C)(=O)=O)cc1C	none
COc1ccc(OC)c(S(=O)(=O)n2ccnc2C(C)C)c1	none
O=C(Cn1c(=O)c2cccn2c2cccnc21)NCCCN1CCN(c2ccc(Cl)cc2)CC1	none
C=CCOC(=O)C1=C(C)NC(C)=C(C(=O)OCC=C)C1c1ccco1	none
Cc1ccc(F)cc1C(=O)N1CCCC(c2cc(C(=O)Nc3ccccc3)no2)C1 (stereo not given)	none
CCOC(=O)N1CCN(C(=O)Cn2nc(C)c3sc4ccccc4c3c2=O)CC1	none
CC(C)OC(=O)CSc1nc2ncc(Cl)cc2[nH]1	none
O=C1CSC(=S)N1c1ccccc1	none
O=C(c1ccc(Cl)cc1)N1CCN(c2ccccn2)CC1	none
Cc1ccc(S(=O)(=O)N(C)C[C@H]2Oc3cc(Br)ccc3S(=O)(=O)N([C@H](C)CO)C[C@@H]2C)cc1	none
Cc1cc(C)c(C)c(OCC(=O)O/N=C(\N)c2ccccn2)c1	TTR transcr act 10.4 | HuH7 TTR inh inactive | TTR act confirm inactive
COC(=O)[C@]12C[C@H](CC(=O)N3CCOCC3)C(=O)N(Cc3ccc(Cl)cc3Cl)C1=C[C@H](C1CCCC1)O[C@@H]2C	none
COC(=O)C1=C(C(=O)OC)[C@@]2([C@@H](Cc3ccc(C)cc3)Nc3ccccc3)C=C[C@@H]1O2	none
Cc1cnc(C(=O)OCC(=O)N(CC(C)C)C2CCS(=O)(=O)C2)cn1 (stereo not given)	none
NCCNc1ccc2nnnn2n1	TTR transcr act 19 | HuH7 TTR inh inactive | TTR act confirm inactive
c1ccc2c(c1)nc(NCc1ccc3c(c1)OCO3)n2CCN1CCOCC1	none
CC(C)(C)n1nnnc1C(c1ccccc1)N1CCN(c2c(Cl)cncc2Cl)CC1 (stereo not given)	none
CC(C)c1cccc(-c2ccc3c(c2)S(=O)(=O)c2cccc(C(=O)NC4CCCC4)c2C3=O)c1	none
O=C(Nc1ccc(S(=O)(=O)NC2=NCCCCC2)cc1)c1ccc2ccccc2n1	none
Cc1cc(C)c(-c2c(O)c3cccnc3n(C)c2=O)c(C)c1	TTR transcr act 10.5 | HuH7 TTR inh inactive | TTR act confirm inactive
O=S(=O)(Nc1cccc2ccccc12)c1cccc2nonc12	none
CCOC(=O)c1ccc(NC(=O)CN2C(=O)NC3(CCCCCC3)C2=O)cc1	none
COc1ccccc1N1CCN(C(=O)CSc2nc3ccccc3nc2N2CCC(C)CC2)CC1	none
Cc1c(N(C(=O)c2ccccn2)C2(C(=O)NC3CCCC3)CCCCC2)c(=O)n(-c2ccccc2)n1C	none
COC(=O)c1sccc1NC(=O)Nc1cccc(OC)c1	TTR transcr act 10.0 | HuH7 TTR inh inactive | TTR act confirm inactive
Cc1cc2nc(C(C)(C)C)c(Cc3cccc(F)c3)n2c(C)c1Br	none
CC(C)CC(NC(=O)C(Cc1ccc(OCc2ccccc2)cc1)NC(=O)OC(C)(C)C)C(N)=O (stereo not given)	none
CC(=O)c1ccc(NC(=O)CSCC(=O)Nc2ccc3ccccc3c2)cc1	TTR transcr act 11 | HuH7 TTR inh inactive | TTR act confirm inactive
O=[N+]([O-])c1ccc(-c2cn3c(n2)CCC3)cc1	none
Cc1ccccc1N1C(=O)C2CCCN2C1=S (stereo not given)	none
COc1cccc(CN2CCN(C(=O)c3oc4c(F)cccc4c3C)CC2=O)c1	none
COC(=O)[C@@H]1[C@H](CCc2ccccc2)NC(=O)N(Cc2ccccc2)[C@@H]1C	none
CCc1cccc2c(C(=S)N3CCOCC3)c[nH]c12	none
O=C(CSc1cccc[n+]1[O-])c1cc(Cl)ccc1Cl	TTR transcr act 9.9 | HuH7 TTR inh inactive | TTR act confirm inactive
Cc1nc(NCCCn2ccnc2)c2oc3ccccc3c2n1	TTR transcr act 48.5 | HuH7 TTR inh inactive | TTR act confirm inactive
O=C(NCCc1ccccc1)c1c(O)c2ccccc2[nH]c1=O	none
Cc1ccc(CNC(=O)c2ccc(N3CCC4(CC3)CC(c3ccccc3)=NO4)c(NC(=O)c3ccco3)c2)cc1	none
CCOC(=O)c1ccc(NC(=O)CSc2nc(SC)ns2)cc1	none
Cc1ccc(NC(=O)c2scc3c2CCCC3)cc1	TTR transcr act 22 | HuH7 TTR inh inactive | TTR act confirm inactive
CCCCn1nc2cc(C(=O)N(CC)c3ccc(OC)cc3)ccc2c1OCC	TTR transcr act 13 | HuH7 TTR inh inactive | TTR act confirm inactive
C#CCNC(=O)c1cnn(-c2ccccc2)c1N	none
CN(C)c1cccc(C(=O)OCCNC(=O)c2cccc(S(=O)(=O)N3CCOCC3)c2)c1	none
COc1ccc(C(=O)CSc2ccc(-c3ccccc3)nn2)cc1	none
CC(=O)c1ccc(Nc2cc(C)nc3ncnn23)cc1	none
COc1ccc(NC(=O)c2cccc([N+](=O)[O-])c2)cc1	none
O=C(O[C@H]1CC[C@@]23CCCN2C(=O)CCC[C@H]3C1)N1CCN(c2ccccc2)CC1	none
O=C(NC(=S)NC1CCSC1=O)c1cccs1 (stereo not given)	none
O=C(Nc1ccc(Br)cc1)O[C@@H]1CC[C@@]23CCCN2C(=O)CCC[C@H]3C1	none
COc1ccc(Cc2nnc(NC(=O)c3cccs3)s2)cc1OC	TTR transcr act 15 | HuH7 TTR inh inactive | TTR act confirm inactive
COc1ccc(NS(=O)(=O)c2cccc(C(=O)O)c2)cc1	none
O=C(NCc1ccccc1)NC(=O)c1ccc(Cl)cc1	TTR transcr act 24.6 | HuH7 TTR inh inactive | TTR act confirm inactive
CCC(CC)NC(=O)O[C@H]1CC[C@@]23CCCN2C(=O)CCC[C@H]3C1	none
CCc1c(C2(O)CCCCC2)[nH]c2cnccc12	TTR transcr act 12.7 | HuH7 TTR inh inactive | TTR act confirm inactive
O=C(OCc1ccccc1)[C@H](Cc1ccccc1)NC(=O)[C@@H]1CC=C[C@@H]2CCN(CCc3ccccc3)C(=O)[C@@H]21	none
Cn1c(=O)c2cccnc2c(=O)n1C	none
CN(CC(=O)NC(=O)Nc1ccccc1F)Cc1ccccc1F	none
